Test [1] is described as follows: qHTS for Inhibitors of ATXN expression: Validation (AID 588378; active means well fitted curve in the direction sought with a large enough effect; an effect the other way counts as inactive or inconclusive; further: series mostly up to about 57 µM; on the % scale 0 is the no-effect control and ±100 the full control effect; nearly all actives have a fitted effect of over 75% in size). In short, it runs like this:
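Validation of ATXN2 expression inhibitors uses a cell-based luciferase fusion reporter in HEK293 cells, with 24 h compound exposure and paired viability (fluorescence) and reporter (luminescence) end-point reads.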

Test [2] concerns the target DNA dC->dU-editing enzyme APOBEC-3G (Homo sapiens) (UniProt Q9HC16). The test is described as follows: qHTS for inhibitors of Vif-A3G interactions: Validation (AID 588379; active means well fitted curve in the direction sought with a large enough effect; an effect the other way counts as inactive or inconclusive; further: 0% is about no effect). The essentials:
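Yellow fluorescence (Ex 488, Em 500-530) of Vif-coexpressing HeLa A3G-eYFP cells, scanned by Acumen cytometer, reports blocked A3G degradation. Cells plated at 700/well overnight at 37 deg C before compound addition, then a further overnight compound incubation at 37 deg C.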
(In qHTS, concentration-response curves come from the screen itself.)

Test [3] concerns the target Bile acid receptor (Homo sapiens) (UniProt Q96RI1). The test can be described thus: qHTS assay for small molecule antagonists of farnesoid X receptor signaling (AID 588526). Further: on the % scale 0 is the no-effect control and ±100 the full control effect. The essentials: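 Antagonist mode: titrated compounds tested against chenodeoxycholic acid stimulation (normalized to 50 uM CDCA and DMSO) in GeneBLAzer HEK293T cells for 16 h. Beta-lactamase read by CCF4 fluorescence; IC50 from Hill fits.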

For test [4] the target is unchanged. The test is described as follows: qHTS assay for small molecule agonists of farnesoid X receptor signaling (AID 588527).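 Further: series mostly up to about 77 µM; 0% = vehicle basal and 100% = reference agonist.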 The conditions noted are these: HEK293T FXR-UAS-bla, beta-lactamase ratio, 16 h; stronger effect = higher value. In short, it runs like this:
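Agonist-mode beta-lactamase reporter in GeneBLAzer FXR-UAS-bla HEK293T cells, titration up to 92 uM, 16 h exposure at 37 C, CCF4 fluorescence. Response scaled to DMSO (0%) and 100 uM chenodeoxycholic acid (100%), then Hill-fitted for EC50 and efficacy.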

Test [5] deals with Glucocorticoid receptor (Homo sapiens) (UniProt P04150). The test is described as follows: qHTS assay for small molecule agonists of glucocorticoid receptor signaling (AID 588532; active means well fitted curve in the direction sought with a large enough effect in the signal ratio, with a control signal flat; the % refers to the signal ratio;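 further: 100% = dexamethasone at 0.1 µM and 0% = DMSO only wells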). Conditions: HeLa MMTV-bla, beta-lactamase ratio, agonist, 18 h; stronger effect = higher value; percent of dexamethasone control, DMSO zero. In short, it runs like this: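 Cells were plated and rested 3-5 h at 37 C, compounds were added in titration and incubated 18 h, then CCF4 substrate was loaded for 2 h at RT before reading blue/green fluorescence. EC50 came from Hill-equation fitting.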

The nature of test [6]: qHTS assay for small molecule antagonists of peroxisome proliferator-activated receptor delta signaling (AID 588535; active means well fitted inhibition curve with a large enough effect in the signal ratio, with a control signal flat, not every such curve was filed as active; the % refers to the signal ratio;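 on max response: cells co-treated with a PPAR-delta agonist as stimulator during compound exposure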). The conditions noted are these: HEK293T PPARd-UAS-bla, beta-lactamase FRET ratio, 18 h; 460 nm channel. In short, it runs like this:
(§1)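 Fluorescence from CCF4-loaded GeneBLAzer PPAR-delta-UAS-bla HEK293T cells (2 hrs RT loading) quantified reporter inhibition after an 18 hr, 37 C compound exposure across a titration.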

The target of test [7] is Peroxisome proliferator-activated receptor delta (Homo sapiens) (UniProt Q03181). The description is as above. The essentials:
as §1

Test [8] has as its target Peroxisome proliferator-activated receptor gamma (Homo sapiens) (UniProt P37231). The test is described as follows: qHTS assay for small molecule antagonists of peroxisome proliferator-activated receptor gamma signaling (AID 588537; active means well fitted inhibition curve with a large enough effect in the signal ratio, with a control signal flat, not every such curve was filed as active; the % refers to the signal ratio; further: potency means the concentration at half of the fitted maximal effect). In short, it runs like this: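 Fluorescence at 460 and 530 nm (405 nm excitation) reported beta-lactamase cleavage of CCF4 after 2 h room-temperature loading. HEK293 reporter cells in 1% charcoal/dextran-treated FBS had received compound and rosiglitazone for 16 h.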

The target in test [9] is Vitamin D3 receptor (Homo sapiens) (UniProt P11473). The test is described as follows: qHTS assay for small molecule antagonists of vitamin D receptor signaling (AID 588541).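 Further: receptor activated by calcitriol during compound treatment; series mostly up to about 77 µM; on the % scale 0 is the no-effect control and ±100 the full control effect.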 The essentials:
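VDR-UAS-bla HEK293T cells in 2% charcoal-stripped FBS were stimulated with 1-alpha,25-dihydroxyvitamin D3 (3 nM final) plus compound for 16 h at 37 C. The beta-lactamase CCF4 readout was normalized to 50 nM agonist and DMSO, and Hill fits gave IC50.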

For test [10] the target is unchanged. The test can be described thus: qHTS assay for small molecule agonists of vitamin D receptor signaling (AID 588543).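 Further: 0% = DMSO basal and 100% = reference agonist control.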 In short, it runs like this:
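qHTS in agonist mode: compound titrations stimulate a VDR-driven β-lactamase reporter in HEK293T cells over 16 h at 37 °C. Response normalized to 50 nM 1α,25-dihydroxyvitamin D3 = 100%, DMSO = 0%; Hill fitting gives EC50 and maximal response.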

The nature of test [11]: qHTS assay for small molecule antagonists of retinoid X receptor alpha signaling (AID 588546).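 Further: cells stimulated with 9-cis-retinoic acid as agonist; on the % scale 0 is the no-effect control and ±100 the full control effect.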 The conditions noted are these: HEK293T RXRa-UAS-bla, beta-lactamase ratio, antagonist mode; measured here: W530 green channel, cytotoxicity proxy. The essentials:
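Beta-lactamase reporter inhibition, read as CCF4 fluorescence ratio (ex 405, em 460/530 nm) after 2 h at RT. HEK293T UAS-bla cells, 2500/well, were stimulated with 9-cis-RA at 500 or 100 nM final alongside test compound for 18 h at 37 C.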

Test [12] has as its target Estrogen receptor (Homo sapiens) (UniProt P03372). The test is described as follows: qHTS assay for small molecule antagonists of estrogen receptor alpha signaling (AID 588513; active means well fitted curve in the direction sought with a large enough effect in the signal ratio, with a control signal flat, not every such curve was filed as active; the % refers to the signal ratio; further: on the % scale 0 is the no-effect control and ±100 the full control effect). In short, it runs like this: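 Cells were plated at 5000/well and incubated 4 h at 37 C. Compounds were added as 1:2 dilution series, duplicates. 17-beta-estradiol (0.5nM final) was added for 18 h before CCF4 detection.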

Test [13] has the same target. The test can be described thus: qHTS assay for small molecule agonists of estrogen receptor alpha signaling (AID 588514).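 Further: 0% = vehicle only and 100% = reference agonist; nearly all actives have a fitted effect of over 70% in size.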 The essentials: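 EC50 and efficacy came from Hill fits of beta-lactamase reporter signal (CCF4 dye, 2 h at room temperature) scaled between DMSO and 20 nM 17-beta-estradiol. Agonist mode: HEK293 ER-alpha-UAS-bla cells in charcoal/dextran-stripped serum medium, 18 h compound exposure at 37 C.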

The target in test [14] is Peroxisome proliferator-activated receptor gamma (Homo sapiens) (UniProt P37231). The test is described as follows: qHTS assay for small molecule agonists of peroxisome proliferator-activated receptor gamma signaling (AID 588536; active means well fitted curve in the direction sought with a large enough effect in the signal ratio, with a control signal flat, not every such curve was filed as active; the % refers to the signal ratio;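 further: 0% = DMSO basal wells and 100% = rosiglitazone at 2 µM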). In short, it runs like this:
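This is an agonist-mode beta-lactamase reporter assay in HEK293 PPAR-gamma-UAS-bla cells with 1% charcoal/dextran FBS. Compound titrations ran 16 h at 37 C before CCF4 detection. EC50 and efficacy are Hill fits scaled to 2 uM rosiglitazone (100%) and DMSO basal.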

Test [15] can be described thus: qHTS assay for small molecule agonists of retinoid X receptor alpha signaling (AID 588544).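 On activation: 0% = DMSO basal wells and 100% = reference agonist.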 The conditions noted are these: HEK293T RXRa-UAS-bla, beta-lactamase reporter, 18 h; 530 nm emission.
In test [16] the target is Retinoic acid receptor RXR-alpha (Homo sapiens) (UniProt P19793). The test is described as above.
Test [17] concerns the target Thyroid hormone receptor beta (Homo sapiens) (UniProt P10828). The test is described as follows: qHTS assay for small molecule agonists of thyroid hormone receptor beta signaling (AID 588545). In short, it runs like this:
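HEK 293 TR-UAS-bla; agonist mode; 18 hrs, 37 C; CCF4, ex 405/em 460 and 530 nm; norm. T3 10 nM = 100%, DMSO = 0%; Hill fit → EC50, efficacy.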

In test [18] the target is Androgen receptor (Homo sapiens) (UniProt P10275). The test is described as follows: qHTS assay for small molecule agonists of androgen receptor signaling (AID 588515; active means well fitted curve in the direction sought with a large enough effect in the signal ratio, with a control signal flat; the % refers to the signal ratio; further: on the % scale 0 is the no-effect control and ±100 the full control effect). Conditions: AR-UAS-bla HEK293, beta-lactamase ratio, agonist 16 h; stronger effect = higher value. The essentials:
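Stimulation of an AR-responsive β-lactamase reporter in GripTite HEK293 cells was measured after 16 h compound exposure at 37 °C, via CCF4 fluorescence after 2 h RT. EC50 from Hill fits, normalized to R1881 at 30 nM.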

“And” between values parts separate entries of the source, which are not always exact repeats. Equal values may be shown once. Records with an inconclusive call do not appear. The source made the active and inactive calls. Unless noted, the call rests on the fitted dose curve.

Sequence of Vitamin D3 receptor (Homo sapiens) (P11473 whole entry, looked up): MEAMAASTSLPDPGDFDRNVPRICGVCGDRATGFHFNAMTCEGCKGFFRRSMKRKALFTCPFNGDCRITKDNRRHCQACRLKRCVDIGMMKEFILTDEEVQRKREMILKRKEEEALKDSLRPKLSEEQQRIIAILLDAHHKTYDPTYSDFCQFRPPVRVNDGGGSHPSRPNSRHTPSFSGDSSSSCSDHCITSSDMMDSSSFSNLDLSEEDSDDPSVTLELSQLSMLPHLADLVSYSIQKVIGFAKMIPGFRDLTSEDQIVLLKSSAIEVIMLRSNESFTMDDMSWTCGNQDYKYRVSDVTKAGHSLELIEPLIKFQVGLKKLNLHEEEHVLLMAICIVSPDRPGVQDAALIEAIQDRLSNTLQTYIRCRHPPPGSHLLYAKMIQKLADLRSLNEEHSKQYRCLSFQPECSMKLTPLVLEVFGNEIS
Sequence of Glucocorticoid receptor (Homo sapiens) (P04150 whole entry, looked up): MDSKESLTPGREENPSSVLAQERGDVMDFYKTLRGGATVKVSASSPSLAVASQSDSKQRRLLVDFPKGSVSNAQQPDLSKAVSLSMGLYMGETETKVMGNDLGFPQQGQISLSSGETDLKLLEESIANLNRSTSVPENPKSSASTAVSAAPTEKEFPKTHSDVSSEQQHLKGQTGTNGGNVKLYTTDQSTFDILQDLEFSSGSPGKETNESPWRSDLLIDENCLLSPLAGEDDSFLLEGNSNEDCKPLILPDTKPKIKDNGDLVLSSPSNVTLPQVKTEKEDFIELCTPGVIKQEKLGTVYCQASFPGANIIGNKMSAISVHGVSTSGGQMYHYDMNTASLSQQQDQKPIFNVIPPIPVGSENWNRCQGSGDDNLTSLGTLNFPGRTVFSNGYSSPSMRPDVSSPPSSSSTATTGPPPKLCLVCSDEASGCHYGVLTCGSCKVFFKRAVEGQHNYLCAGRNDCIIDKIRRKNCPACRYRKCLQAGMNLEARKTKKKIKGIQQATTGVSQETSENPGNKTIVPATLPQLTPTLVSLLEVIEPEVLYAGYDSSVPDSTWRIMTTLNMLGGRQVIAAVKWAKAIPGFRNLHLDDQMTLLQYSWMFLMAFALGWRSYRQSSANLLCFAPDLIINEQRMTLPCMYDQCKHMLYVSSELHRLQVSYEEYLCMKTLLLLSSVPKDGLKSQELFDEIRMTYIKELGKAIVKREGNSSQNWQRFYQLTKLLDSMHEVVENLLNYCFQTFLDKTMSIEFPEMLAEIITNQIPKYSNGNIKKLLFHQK
Sequence of Bile acid receptor (Homo sapiens) (Q96RI1 whole entry, looked up): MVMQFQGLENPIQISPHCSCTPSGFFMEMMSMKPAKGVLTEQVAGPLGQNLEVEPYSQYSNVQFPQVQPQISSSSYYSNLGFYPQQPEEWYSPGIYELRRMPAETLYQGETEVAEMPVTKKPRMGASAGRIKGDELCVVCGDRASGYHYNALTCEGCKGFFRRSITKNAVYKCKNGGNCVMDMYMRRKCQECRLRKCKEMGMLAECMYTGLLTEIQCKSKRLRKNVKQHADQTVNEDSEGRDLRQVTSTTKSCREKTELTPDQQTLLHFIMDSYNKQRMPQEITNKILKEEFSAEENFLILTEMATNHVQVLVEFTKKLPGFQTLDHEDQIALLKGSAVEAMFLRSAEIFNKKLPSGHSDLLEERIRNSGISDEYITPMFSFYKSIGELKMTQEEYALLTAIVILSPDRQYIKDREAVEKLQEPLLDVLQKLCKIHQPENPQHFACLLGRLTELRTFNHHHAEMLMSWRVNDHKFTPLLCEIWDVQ
Sequence of Peroxisome proliferator-activated receptor gamma (Homo sapiens) (P37231 whole entry, looked up): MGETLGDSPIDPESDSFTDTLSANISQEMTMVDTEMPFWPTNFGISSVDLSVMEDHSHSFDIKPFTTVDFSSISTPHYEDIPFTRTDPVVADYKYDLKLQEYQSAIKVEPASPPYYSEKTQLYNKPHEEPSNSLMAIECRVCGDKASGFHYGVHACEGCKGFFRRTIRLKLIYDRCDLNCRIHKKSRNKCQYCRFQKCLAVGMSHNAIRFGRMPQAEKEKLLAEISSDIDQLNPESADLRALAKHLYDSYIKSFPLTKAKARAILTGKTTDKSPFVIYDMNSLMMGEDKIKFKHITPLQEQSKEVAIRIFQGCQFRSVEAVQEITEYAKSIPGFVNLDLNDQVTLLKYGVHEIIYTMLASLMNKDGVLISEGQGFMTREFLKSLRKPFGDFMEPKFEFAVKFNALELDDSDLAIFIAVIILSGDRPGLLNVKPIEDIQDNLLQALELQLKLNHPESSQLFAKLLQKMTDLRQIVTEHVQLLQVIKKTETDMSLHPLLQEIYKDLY
Sequence of Thyroid hormone receptor beta (Homo sapiens) (P10828 whole entry, looked up): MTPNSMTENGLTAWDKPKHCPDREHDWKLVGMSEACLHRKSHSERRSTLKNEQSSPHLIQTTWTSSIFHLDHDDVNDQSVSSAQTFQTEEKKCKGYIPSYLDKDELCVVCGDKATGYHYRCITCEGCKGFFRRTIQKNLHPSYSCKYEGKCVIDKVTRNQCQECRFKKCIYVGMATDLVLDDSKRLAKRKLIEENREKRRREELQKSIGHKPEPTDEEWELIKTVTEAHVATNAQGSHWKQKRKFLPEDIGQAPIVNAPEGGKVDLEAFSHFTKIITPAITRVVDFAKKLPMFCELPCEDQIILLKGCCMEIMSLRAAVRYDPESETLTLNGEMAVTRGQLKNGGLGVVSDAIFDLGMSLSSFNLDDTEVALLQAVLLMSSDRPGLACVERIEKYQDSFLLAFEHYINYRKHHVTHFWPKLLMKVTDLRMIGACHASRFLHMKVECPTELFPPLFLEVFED
Sequence of Peroxisome proliferator-activated receptor delta (Homo sapiens) (Q03181 whole entry, looked up): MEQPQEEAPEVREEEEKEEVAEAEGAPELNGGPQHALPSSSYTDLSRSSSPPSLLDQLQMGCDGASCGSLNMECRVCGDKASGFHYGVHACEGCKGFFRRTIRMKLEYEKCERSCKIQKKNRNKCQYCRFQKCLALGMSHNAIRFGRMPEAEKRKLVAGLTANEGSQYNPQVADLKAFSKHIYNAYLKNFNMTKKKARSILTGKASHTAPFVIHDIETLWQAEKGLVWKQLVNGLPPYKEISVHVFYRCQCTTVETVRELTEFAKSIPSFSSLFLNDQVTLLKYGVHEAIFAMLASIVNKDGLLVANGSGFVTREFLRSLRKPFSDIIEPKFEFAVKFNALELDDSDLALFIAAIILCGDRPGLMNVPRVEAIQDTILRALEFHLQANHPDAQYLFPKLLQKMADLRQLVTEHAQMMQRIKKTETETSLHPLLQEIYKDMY
Sequence of Estrogen receptor (Homo sapiens) (P03372 whole entry, looked up): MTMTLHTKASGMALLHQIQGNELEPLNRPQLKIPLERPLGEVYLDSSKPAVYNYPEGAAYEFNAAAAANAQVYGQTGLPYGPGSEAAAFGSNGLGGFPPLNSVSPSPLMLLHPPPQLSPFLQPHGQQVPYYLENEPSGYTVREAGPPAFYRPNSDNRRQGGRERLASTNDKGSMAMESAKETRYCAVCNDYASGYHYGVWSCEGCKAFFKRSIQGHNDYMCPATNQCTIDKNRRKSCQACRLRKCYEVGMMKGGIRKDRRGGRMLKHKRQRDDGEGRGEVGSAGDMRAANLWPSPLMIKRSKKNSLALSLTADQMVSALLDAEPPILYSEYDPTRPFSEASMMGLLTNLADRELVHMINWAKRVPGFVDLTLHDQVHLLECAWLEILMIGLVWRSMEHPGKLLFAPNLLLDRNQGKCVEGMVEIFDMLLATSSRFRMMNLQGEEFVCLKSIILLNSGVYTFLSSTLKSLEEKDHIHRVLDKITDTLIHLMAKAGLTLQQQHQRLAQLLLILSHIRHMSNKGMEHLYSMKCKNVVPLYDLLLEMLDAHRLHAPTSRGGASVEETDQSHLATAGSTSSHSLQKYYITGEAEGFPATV
Sequence of DNA dC->dU-editing enzyme APOBEC-3G (Homo sapiens) (Q9HC16 whole entry, looked up): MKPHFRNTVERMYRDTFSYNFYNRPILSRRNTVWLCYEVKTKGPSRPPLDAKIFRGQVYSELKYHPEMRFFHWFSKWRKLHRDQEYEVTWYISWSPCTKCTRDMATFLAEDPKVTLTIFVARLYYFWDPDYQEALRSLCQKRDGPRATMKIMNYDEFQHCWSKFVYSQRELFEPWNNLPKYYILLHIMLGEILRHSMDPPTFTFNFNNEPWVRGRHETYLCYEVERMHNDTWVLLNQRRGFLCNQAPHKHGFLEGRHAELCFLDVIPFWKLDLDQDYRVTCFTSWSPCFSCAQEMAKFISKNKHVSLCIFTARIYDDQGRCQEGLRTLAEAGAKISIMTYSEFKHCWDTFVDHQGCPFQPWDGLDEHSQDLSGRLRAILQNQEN
Sequence of Retinoic acid receptor RXR-alpha (Homo sapiens) (P19793 whole entry, looked up): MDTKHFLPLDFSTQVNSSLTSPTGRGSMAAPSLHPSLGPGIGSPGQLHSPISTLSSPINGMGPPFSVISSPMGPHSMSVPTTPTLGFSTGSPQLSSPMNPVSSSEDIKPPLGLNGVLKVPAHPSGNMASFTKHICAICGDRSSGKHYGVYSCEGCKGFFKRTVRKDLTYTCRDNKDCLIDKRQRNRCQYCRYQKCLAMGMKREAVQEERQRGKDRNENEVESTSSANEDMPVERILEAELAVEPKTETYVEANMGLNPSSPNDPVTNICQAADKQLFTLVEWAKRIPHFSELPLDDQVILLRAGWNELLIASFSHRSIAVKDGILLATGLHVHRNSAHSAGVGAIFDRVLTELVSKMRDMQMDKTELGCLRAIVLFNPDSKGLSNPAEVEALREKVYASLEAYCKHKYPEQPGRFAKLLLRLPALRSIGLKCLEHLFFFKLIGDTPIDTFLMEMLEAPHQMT

For the compound `S=C(NC1CCCCC1)N1CCC(c2cnc[nH]2)CC1`, the Potency result in [1] is “inactive”. The compound was classed as inactive in [2].
`CC[C@@]1(O)C(=O)OCc2c1cc1n(c2=O)Cc2cc3ccccc3nc2-1`: the Potency entry in [1] is “inactive”. Also, the compound was called inactive in test [2].
For `C#CCOC(=O)C1=CCCN(C)C1`, the Potency entry in test [1] is “inactive”. Moreover, the outcome in test [2] was inactive.
On to `NCc1cc(=O)[nH]o1`, for which the Potency result in test [1] is “inactive”. For the same compound, in [2], the call was inactive.
`Clc1cnc(Oc2ccc(Oc3ncc(Cl)cc3Cl)cc2)c(Cl)c1`: the Potency entry in test [1], in test [7], in [8] and in test [9] was “inactive” throughout. The call in test [3] and in test [10] was inactive. Besides, the activation in test [4] is 0.177% (inactive); in test [5], -2.42% (inactive). Further, the figures for the max response in test [6] and in test [11] were 17% and -4.82%, respectively.
Take `NCCc1c[nH]c2ccc(O)cc12`: in [1], the Potency result is “inactive”. Further, in test [2], the compound was called inactive.
Regarding `O=[N+]([O-])c1c(Cl)c(Cl)cc(Cl)c1Cl`, the Potency result in [12], in test [7], in test [9] and in test [16] was “inactive” in each case. The compound was classed as inactive in test [13], in test [3], in test [14], in [10] and in test [17]. Moreover, the activation in [4] was -1.27% (inactive). Further, the results for the max response in [6], in [15] and in test [11] were -4.54%, -2.76% and -4.05%, respectively. The Potency in [8] is 15.8 µM (active).
In the case of `CC1=NN=C(c2ccc(N)cc2)c2cc3c(cc2C1)OCO3`, in test [1], the Potency entry was “inactive”. For the same compound, the compound was classed as inactive in [2].
Consider `C[C@H]1CCCC=CC2C[C@H](O)C[C@@H]2[C@H](O)C=CC(=O)O1` (some centres not stated), for which, in [2], the outcome was inactive.
In the case of `CCCCCC[C@H]1C(=O)O[C@H](C)[C@H](NC(=O)c2cccc(NC=O)c2O)C(=O)O[C@@H](C)[C@@H]1OC(=O)CC(C)C`, the compound was classed as inactive in test [2], in test [13] and in test [17]. For the same compound, the activation was -3.37% (inactive) in test [4] and -11.1% (inactive) in [5].
For `COC(=O)[C@@H](N)CCCN=C(N)N[N+](=O)[O-]`, the Potency entry in [1] is “inactive”. Further, the outcome in test [2] was inactive.
For `Cc1nccc2c1[nH]c1ccccc12`, in [1], the Potency result was “inactive”. Also, the result in [2] was inactive.
As for `CCCCC(CC)COC(=O)c1ccccc1C(=O)OCC(CC)CCCC` (configuration not stated), the Potency result in test [12], in test [7], in test [8], in [9] and in test [16] was “inactive” throughout. Moreover, the result in test [13], in test [3], in test [14], in test [10] and in test [17] was inactive. In addition, the activation in test [4] is 0.71% (inactive) and -2.22% (inactive); in test [5], 0.194% (inactive) and -1.46% (inactive). For the same compound, the max response in [6] was -2.79% and 33.6%; in test [15], -20.4% and -8.96%; in test [11], -12.5% and -12.9%.
In the case of `O=C1CCCN1CC#CCN1CCCC1`, in test [1], the Potency entry is “inactive”. For the same compound, the compound was classed as inactive in test [2].
With `CCCCCCCCc1ccc(O)cc1`, the activation was -7.85% (inactive) and -15.7% (inactive) in [18]; 0.354% (inactive) and -8.06% (inactive) in [5]. Further, the max response is -43.1% and -32.6% in [6]; -5.76% and -13.1% in [15]; -5.97% in test [11]. Further, the Potency entry in test [7], in [8], in test [9] and in [16] was “inactive” throughout. Besides, the compound was called inactive in test [14], in test [10] and in test [17].
Consider `O=[N+]([O-])c1c2ccccc2cc2ccccc12`, for which the Potency result in [12], in [9] and in [16] was “inactive” each time. Besides, the Potency in test [8] is 31.6 µM (active). Also, the outcome in test [10] and in test [17] was inactive. Moreover, the max response in test [15] was determined as 3.63%.

The values above are taken from PubChem BioAssay (NCATS).
